In the library only some 8% were active in any assay of this set; here they are far more common.
HT1080 IDH1KD tx: qHTS for induction of synthetic lethality in tumor cells producing 2HG: qHTS for the HT-1080-IDH1KD cell line | AID 686971, 2013 | HT-1080 IDH1 knockdown viability, ATP luminescence, 48 h | 360,000 compounds, 2% hits | Potency, µM (series often up to 46.1 µM), inactives show at the highest dose activity, negative = toxicity, most hits filed as cytotoxic;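 note: 0% = DMSO wells and -100% = cell-free medium wells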
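IDH1KD HT-1080 cells, 750/well, RPMI + 5% FBS; compound pinned after 2 h settling; 48 h, 37 °C; CellTiter-Glo luminescence; % activity normalised to DMSO and no-cell wells; curves fitted, classed by r2 and efficacy.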
KB-V1 MDR tox: qHTS assay for MDR1-selective chemotherapeutics: Primary screen using the drug-selected MDR subline cells KB-V1; KB-V1 MDR cells viability, CellTiter-Glo, 72 h; Potency, µM (titrated, usually from 46.1 µM), usual class: cytotoxic; 400,000 compounds, 3.4% hits; AID 1347076, 2019; note: % is set by controls: 0 for no effect and ±100 for the full control effect; nearly all actives have a fitted effect of over 60% in size
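Cells of the MDR subline KB-V1 are plated, dosed with compound at multiple concentrations, and incubated 72 h at 37 degrees C; CellTiter-Glo is then added and luminescence read after 10 min.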
SW480 rerep: A quantitative high throughput screen for small molecules that induce DNA re-replication in SW480 colon adenocarcinoma cells; SW480 DNA re-replication, Hoechst DNA content imaging, 48 h; 340,000 compounds, 1.8% hits; AID 624297, 2012; Potency, µM (titrated, usually from 46.1 µM), inactives show top-dose re-replication activation, actives largely listed as activators; note: % of control where 0% means no effect; nearly all actives have a fitted effect of over 55% in size
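Hoechst fluorescence of nuclei (405 nm excitation, 500-530 nm emission) measured by plate-scanning imager after 48 hr compound exposure at 37 C; re-replication scored as increased number of nuclei with elevated intensity.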
HT1080NT lethal: qHTS for induction of synthetic lethality in tumor cells producing 2HG: qHTS for the HT-1080-NT fibrosarcoma cell line. HT-1080-NT fibrosarcoma viability, CellTiter-Glo ATP luminescence, 48 h. Potency, µM (top dose mostly 46.1 µM), for inactives: top-dose activity, negative = less viability, most hits filed as cytotoxic. 360,000 compounds, 1.6% hits. AID 686970, 2013;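 note: NT is the 2HG producing partner of a matched IDH1 knockdown line; 0% = DMSO-treated cells and -100% = media-only wells without cells; nearly all actives have a fitted effect of over 55% in size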
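Viability of the 2HG-overproducing fibrosarcoma line after 48 hours of compound exposure at 37 degrees C was determined by luminescence with CellTiter-Glo, and concentration-effect curves were then fitted and categorized.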
MCF10A rereplic: A quantitative high throughput screen for small molecules that induce DNA re-replication in MCF 10a normal breast cells; AID 624296, 2012; 350,000 compounds, 2.9% hits; MCF 10A DNA re-replication, Hoechst nuclear intensity, 48 h; Potency, µM (top dose mostly 46.1 µM), inactives show at the highest dose activity, positive = re-replication, most hits filed as activators; note: % of control where 0% means no effect; nearly all actives have a fitted effect of over 50% in size
KB-3-1 tox: qHTS assay for MDR1-selective chemotherapeutics: Primary screen using the parental adenocarcinoma cell KB-3-1 | KB-3-1 viability, CellTiter-Glo ATP luminescence, 72 h | Potency, µM (highest dose often 46.1 µM), hits mostly cytotoxic | 400,000 compounds, 1.4% hits; note: % is set by controls: 0 for no effect and ±100 for the full control effect; nearly all actives have a fitted effect of over 60% in size
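Cytotoxicity in the drug-sensitive parental line KB-3-1 was scored as loss of CellTiter-Glo luminescence following 72 h incubation with compound. Values come from curve fitting of normalized concentration-response data.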
* marks the source's active call; other numbers are inactive results; i = inactive; ? = inconclusive; nt = no result given; ! = a repeat was not active; [ ] = remark or other dose. Calls come from the whole dose curve; as a rule, active = well fitted curve in the direction sought with a large enough effect; inconclusive = small, poorly fitted or top-dose-only effect, or another doubt; inactive = no such curve, though single readings can be large; an effect the other way counts as inactive or inconclusive. Potency is the fitted concentration of half-maximal effect.

SMILES | HT1080 IDH1KD tx | KB-V1 MDR tox | SW480 rerep | HT1080NT lethal | MCF10A rereplic | KB-3-1 tox
COc1cccc2c1C(=N)c1c(O)c3c(c(O)c1C2=O)CC(O)(C(C)=O)CC3OC1CC(N)C(O)C(C)O1 (stereo not drawn) | 21µM* | ? | ? | 21µM* | -13% | ?
Oc1cccc(C(O)CNCc2ccc(-c3ccccc3)cc2)c1 (stereo not drawn) | 21µM* | ? | ? | 16µM* | 16µM* | ?
Cc1ccccc1C1C=C(c2ccc(Cl)cc2)Nc2nnnn21 (stereo not drawn) | nt | i | nt | nt | nt | i
CCOC(=O)c1ccc(-c2c(-c3cc(OC)c(OC)c(OC)c3)noc2C)cc1F | 1.8µM* | 12µM* | 2.9µM* | ? | 1.5µM* | 1.6µM*!
O=C(c1[nH]c(C(F)(F)F)nc1-c1ccccc1)N1CCN(c2ncccn2)CC1 | ? | ? | nt | -29% | nt | ?
Cc1ccc(NC(=O)Cn2c(O)c(N=NS(=O)(=O)c3ccc(C)cc3)c3ccccc32)cc1 | -5% | ? | ? | -1% | 21µM* | i
Cc1ccc(Cl)cc1NC(=O)c1sc2nc(-c3ccccc3)cn2c1C | nt | i | nt | nt | nt | i
O=C(Nc1nnc(-c2ccccc2)o1)c1nc2ccccc2s1 | -24% | i | -4% | -2% | 23µM* | i
Cc1c(C(=O)N2CCCCCC2)c(S(=O)(=O)Nc2ccc(OC(F)(F)F)cc2)c(C)n1C | nt | i | nt | nt | nt | i
O=c1c2ccccc2nc(-c2cccs2)n1-c1cccc2ccccc12 | 1% | 23µM* | -131% | 3% | 22% | ?
CSc1ccccc1NC(=O)CN(C)C(=O)c1c(C)nn(Cc2ccccc2)c1C | -8% | 21µM* | -4% | -2% | -2% | i
O=S(=O)(c1ccccc1)N(Cc1ccccc1)c1ccccn1 | 4% | 8.2µM* | -10% | 5% | -2% | ?
COc1cc(NC(=S)Nc2cccc(Cl)c2Cl)c(OC)cc1Cl | 2% | i | 2%[9.22 µM] | 2% | 8% | i
CCC(C(=O)OCC(=O)N1CCN(S(=O)(=O)c2ccc(C)cc2C)CC1)c1ccccc1 (stereo not drawn) | 10% | 15µM* | -8% | 2% | -2% | i
O=C(NCc1ccc(N2CCCC2=O)cc1)Nc1cccc(Cl)c1 | -24% | 16µM* | ? | -3% | ? | i
Cc1ccnc(N2CCC(C(=O)Nc3ccc4c(c3)CCC4)CC2)n1 | 12% | i | 0% | 14% | 1% | i
OC(c1ccccc1)c1nc2ccccc2n1Cc1c(F)cccc1Cl (stereo not drawn) | nt | i | nt | nt | nt | i
CC(C)(C)C(=O)NCCCc1nc2ccccc2n1CCCOc1ccc(Cl)cc1 | ? | 16µM* | -2% | ? | ? | ?
COc1ccccc1N(C)S(=O)(=O)c1ccc(C(=O)Nc2ccc3nc(C)sc3c2)cc1 | -27% | 23µM* | nt | -12% | ? | ?
O=C(Nc1nc(-c2ccccn2)cs1)c1ccc([N+](=O)[O-])o1 | ? | i | ? | -18% | 2.3µM* | ?
Cc1oc(/N=C/c2cccc([N+](=O)[O-])c2)c(C#N)c1C | 5% | i | -7% | 0% | 4% | i
CC(=O)C(Cl)C(=O)Nc1ccccc1 (stereo not drawn) | ? | i | ? | ? | ? | 21µM*
O=C(Oc1ccc(N(Cc2cccs2)C2=NS(=O)(=O)c3ccccc32)cc1)c1ccccc1 | -5% | 16µM* | -1% | -4% | -1% | i
CCC(=O)Nc1nc(CC(=O)Nc2ccccc2OC)cs1 | -1% | i | -4% | -5% | -1% | i
COc1ccccc1N1CCN(C(=O)CSc2nc(-c3ccc(C(C)C)cc3)no2)CC1 | nt | i | nt | nt | nt | i
SMILES | HT1080 IDH1KD tx | KB-V1 MDR tox | SW480 rerep | HT1080NT lethal | MCF10A rereplic | KB-3-1 tox
Cc1cc(S(=O)(=O)N2CCN(c3ccccc3C)CC2)ccc1F | -24% | i | -5% | -6% | 10% | i
COc1ccccc1CNc1nc(NCC2CC2)nc2ccsc12 | 15µM* | i | nt | ? | nt | ?
CCN(CC)c1ccc(/C=N/Nc2nc(C)cc(C)n2)cc1 | -9% | i | 18µM* | -6% | ? | i
O=[N+]([O-])c1ccc(-c2nc(C(Cl)Cl)c3ccccc3n2)cc1 | 11% | i | ? | -4% | ? | 13µM*
CCc1ccccc1NC(=O)CN(c1ccc(OC)cc1)S(=O)(=O)c1c(C)n[nH]c1C | nt | i | nt | nt | nt | ?
CN1C(=O)C(CC(=O)Nc2ccc(F)cc2)N(CCCc2ccccc2)C1=S (stereo not drawn) | ? | ? | ? | 21µM* | 15% | ?
CCc1ccccc1NC(=O)CN1C(=O)CCn2nc(-c3cccn3C)cc21 | nt | i | nt | nt | nt | i
CCCCC(=O)OCc1cc(=O)n2nc(C3CCCCC3)sc2n1 | nt | i | nt | nt | nt | i
COc1ccc(/C=C2\SC(=N)N(c3nccs3)C2=O)cc1OC | ? | i | 12µM* | ? | 10µM* | ?
O=C(CCl)c1ccc2c(c1)CCCC2 | nt | i | nt | nt | nt | i
CCOC(=O)c1c(-c2ccc(C)cc2)csc1NC(=O)c1cc(=O)c2cc(C)cc(C)c2o1 | nt | i | nt | nt | nt | i
O=S(=O)(Nc1ccccc1OC(F)F)c1ccc(S(=O)(=O)N2CCCC2)cc1 | -2% | 18µM* | -8% | -2% | 7% | i
